# Results published in ChEMBL document CHEMBL3988442, “University of Dundee, Small-Polar-MMV Screening Library” (2021).
# For some of these results: Results with a measured potency or affinity are listed apart.
# How the values were obtained:
# Design in all cases: scale not given: direction of the effect not stated beside the values
# [1] = target: Protein translocase subunit SecA (Escherichia coli (strain K12)) (UniProt P10408); test: Assay to Identify E. coli SecA ATPase Inhibitors; format: functional; settings: 30 µM
# Sequence of Protein translocase subunit SecA (Escherichia coli (strain K12)) (P10408 whole entry): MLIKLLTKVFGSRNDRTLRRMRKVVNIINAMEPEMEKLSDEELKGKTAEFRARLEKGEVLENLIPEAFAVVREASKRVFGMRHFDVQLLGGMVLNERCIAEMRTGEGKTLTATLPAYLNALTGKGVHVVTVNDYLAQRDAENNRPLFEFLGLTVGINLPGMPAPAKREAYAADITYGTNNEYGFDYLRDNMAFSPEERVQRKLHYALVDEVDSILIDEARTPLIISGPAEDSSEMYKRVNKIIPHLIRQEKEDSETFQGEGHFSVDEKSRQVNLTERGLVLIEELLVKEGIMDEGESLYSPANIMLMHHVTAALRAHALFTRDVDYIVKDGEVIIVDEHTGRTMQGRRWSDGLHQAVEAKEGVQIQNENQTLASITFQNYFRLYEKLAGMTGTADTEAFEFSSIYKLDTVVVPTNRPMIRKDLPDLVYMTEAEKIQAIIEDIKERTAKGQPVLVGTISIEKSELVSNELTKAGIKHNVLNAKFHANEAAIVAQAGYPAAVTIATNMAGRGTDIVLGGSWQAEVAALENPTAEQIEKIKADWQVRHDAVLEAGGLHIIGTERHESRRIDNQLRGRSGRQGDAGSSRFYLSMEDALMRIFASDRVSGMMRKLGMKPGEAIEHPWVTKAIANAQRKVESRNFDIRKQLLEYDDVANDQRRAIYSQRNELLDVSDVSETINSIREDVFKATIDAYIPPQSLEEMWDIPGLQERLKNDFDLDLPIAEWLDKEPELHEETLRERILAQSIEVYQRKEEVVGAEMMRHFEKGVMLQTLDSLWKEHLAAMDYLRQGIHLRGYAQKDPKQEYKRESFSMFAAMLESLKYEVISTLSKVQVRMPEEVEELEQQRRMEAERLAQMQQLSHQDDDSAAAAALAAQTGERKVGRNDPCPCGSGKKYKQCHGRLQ
# [2] = target: T1, Ubiquitin-activating enzyme e1, putative (Leishmania donovani (strain BPK282A1)) (UniProt E9BSI1); test: Leishmania donovani Ubiquitin Activating Enzyme (LdE1); format: functional; settings: 30 µM
# T1 sequence (whole entry): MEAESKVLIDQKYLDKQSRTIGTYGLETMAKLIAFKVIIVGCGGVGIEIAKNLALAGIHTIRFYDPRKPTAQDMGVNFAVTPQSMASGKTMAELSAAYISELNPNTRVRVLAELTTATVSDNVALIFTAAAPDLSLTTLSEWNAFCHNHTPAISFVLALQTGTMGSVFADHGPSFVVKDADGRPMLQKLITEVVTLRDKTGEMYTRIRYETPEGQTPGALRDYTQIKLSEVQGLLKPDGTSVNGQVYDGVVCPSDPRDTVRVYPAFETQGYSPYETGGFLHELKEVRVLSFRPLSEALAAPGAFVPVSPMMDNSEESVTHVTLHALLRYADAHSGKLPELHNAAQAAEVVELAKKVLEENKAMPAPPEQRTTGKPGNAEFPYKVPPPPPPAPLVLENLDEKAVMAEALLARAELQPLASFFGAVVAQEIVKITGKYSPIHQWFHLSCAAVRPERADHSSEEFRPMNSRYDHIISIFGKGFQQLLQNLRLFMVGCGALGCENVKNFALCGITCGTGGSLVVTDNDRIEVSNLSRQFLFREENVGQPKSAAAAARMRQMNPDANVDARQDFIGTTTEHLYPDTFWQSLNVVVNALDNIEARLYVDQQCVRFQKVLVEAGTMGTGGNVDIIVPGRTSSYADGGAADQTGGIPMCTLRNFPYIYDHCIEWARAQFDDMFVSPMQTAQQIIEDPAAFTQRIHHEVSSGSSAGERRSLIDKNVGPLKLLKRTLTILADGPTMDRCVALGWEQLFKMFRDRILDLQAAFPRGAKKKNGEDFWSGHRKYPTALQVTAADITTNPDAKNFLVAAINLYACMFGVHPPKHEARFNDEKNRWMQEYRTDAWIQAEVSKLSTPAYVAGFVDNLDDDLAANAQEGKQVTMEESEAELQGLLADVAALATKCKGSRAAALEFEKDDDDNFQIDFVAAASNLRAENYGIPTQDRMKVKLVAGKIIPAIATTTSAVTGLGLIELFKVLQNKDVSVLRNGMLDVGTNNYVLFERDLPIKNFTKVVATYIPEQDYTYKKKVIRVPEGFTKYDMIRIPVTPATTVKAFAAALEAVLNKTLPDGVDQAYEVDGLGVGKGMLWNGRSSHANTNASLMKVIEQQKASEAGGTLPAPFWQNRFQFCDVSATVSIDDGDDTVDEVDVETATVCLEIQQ
# [3] = target: AMP-activated protein kinase, AMPK (Homo sapiens) (UniProt P54646+O43741+P54619+Q9UGJ0+Q9Y478+Q13131+Q9UGI9); test: AMP-dependent Kinase enzyme assay. An in vitro enzyme assay that detects ADP turnover that is directly proportional to AMPK activity. This uses naive AMPK that is activated during the assay with MK-8722; format: functional; settings: 30 µM
# [4] = target: Sialic acid-binding Ig-like lectin 9 (Homo sapiens) (UniProt Q9Y336); test: Hs-Siglec9 ALPHAscreen SOP 20170721; settings: 10 µM
# Sequence of Sialic acid-binding Ig-like lectin 9 (Homo sapiens) (Q9Y336 whole entry): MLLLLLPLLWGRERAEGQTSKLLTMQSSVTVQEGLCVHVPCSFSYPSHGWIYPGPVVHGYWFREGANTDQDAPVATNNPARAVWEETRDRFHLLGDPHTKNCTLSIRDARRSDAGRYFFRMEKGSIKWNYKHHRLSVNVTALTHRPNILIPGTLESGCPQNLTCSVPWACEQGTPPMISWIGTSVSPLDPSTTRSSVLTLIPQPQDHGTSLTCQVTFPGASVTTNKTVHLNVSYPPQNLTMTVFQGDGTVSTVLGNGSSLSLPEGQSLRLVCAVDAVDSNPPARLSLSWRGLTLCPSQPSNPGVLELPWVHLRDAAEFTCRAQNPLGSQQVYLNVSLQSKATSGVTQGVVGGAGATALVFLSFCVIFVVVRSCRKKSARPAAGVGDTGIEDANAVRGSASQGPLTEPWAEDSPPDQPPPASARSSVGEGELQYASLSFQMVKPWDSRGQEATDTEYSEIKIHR
# [5] = test system: Trypanosoma cruzi; test: Trypanosoma cruzi phosphomannomutase and mannose-1-phosphate guanylyltransferase assay; format: functional; settings: 10 µM
# [6] = target: T2, Arginase-2, mitochondrial (Homo sapiens) (UniProt P78540); test: in vitro enzyme assay to detect the production of urea directly proportional to the activity of Arginase II; format: functional; settings: 33.3 µM; note: in the data most compounds retested in dose-response had high values
# T2 sequence (whole entry): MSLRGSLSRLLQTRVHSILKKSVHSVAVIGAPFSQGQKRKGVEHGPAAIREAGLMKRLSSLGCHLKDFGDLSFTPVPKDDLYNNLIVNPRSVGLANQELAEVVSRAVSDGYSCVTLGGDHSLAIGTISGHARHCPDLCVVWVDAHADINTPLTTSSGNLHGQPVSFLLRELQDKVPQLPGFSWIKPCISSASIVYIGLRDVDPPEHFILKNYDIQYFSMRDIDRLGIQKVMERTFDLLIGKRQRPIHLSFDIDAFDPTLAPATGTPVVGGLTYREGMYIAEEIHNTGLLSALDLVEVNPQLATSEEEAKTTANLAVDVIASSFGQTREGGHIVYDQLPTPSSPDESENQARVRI
# [7] = target: T3, Proteasome subunit beta (Trypanosoma cruzi) (UniProt O96673); test: Trypanosoma cruzi proteasome chymotrypsin-like activity (TcProtChymo) assay.; note: in the data most compounds retested in dose-response had high values; format: functional; settings: 9.37 µM
# T3 sequence (whole entry): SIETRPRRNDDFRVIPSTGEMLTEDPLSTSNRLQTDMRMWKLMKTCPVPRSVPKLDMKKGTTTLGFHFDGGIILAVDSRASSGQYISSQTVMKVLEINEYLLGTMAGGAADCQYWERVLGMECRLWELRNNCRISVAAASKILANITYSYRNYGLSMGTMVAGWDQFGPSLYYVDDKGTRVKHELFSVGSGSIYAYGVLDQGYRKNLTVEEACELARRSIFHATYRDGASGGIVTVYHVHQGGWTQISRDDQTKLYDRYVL
# [8] = organism: Homo sapiens; test: To identify inhibition of the IFN signalling (Jak-Stat) pathway via expression of an eGFP reporter gene under the control of an IFN-stimulated response element (ISRE) containing MxA promoter.; format: functional; settings: 30 µM
# [9] = target: T4, Tyrosyl-tRNA synthetase, putative (Trypanosoma cruzi (strain CL Brener)) (UniProt Q4DSP6); test: Trypanosoma cruzi tyrosyl tRNA synthetase (TcYRS) _High Tyrosine SOP; format: functional; settings: 30 µM; note: in the data most compounds retested in dose-response had high values
# T4 sequence (whole entry): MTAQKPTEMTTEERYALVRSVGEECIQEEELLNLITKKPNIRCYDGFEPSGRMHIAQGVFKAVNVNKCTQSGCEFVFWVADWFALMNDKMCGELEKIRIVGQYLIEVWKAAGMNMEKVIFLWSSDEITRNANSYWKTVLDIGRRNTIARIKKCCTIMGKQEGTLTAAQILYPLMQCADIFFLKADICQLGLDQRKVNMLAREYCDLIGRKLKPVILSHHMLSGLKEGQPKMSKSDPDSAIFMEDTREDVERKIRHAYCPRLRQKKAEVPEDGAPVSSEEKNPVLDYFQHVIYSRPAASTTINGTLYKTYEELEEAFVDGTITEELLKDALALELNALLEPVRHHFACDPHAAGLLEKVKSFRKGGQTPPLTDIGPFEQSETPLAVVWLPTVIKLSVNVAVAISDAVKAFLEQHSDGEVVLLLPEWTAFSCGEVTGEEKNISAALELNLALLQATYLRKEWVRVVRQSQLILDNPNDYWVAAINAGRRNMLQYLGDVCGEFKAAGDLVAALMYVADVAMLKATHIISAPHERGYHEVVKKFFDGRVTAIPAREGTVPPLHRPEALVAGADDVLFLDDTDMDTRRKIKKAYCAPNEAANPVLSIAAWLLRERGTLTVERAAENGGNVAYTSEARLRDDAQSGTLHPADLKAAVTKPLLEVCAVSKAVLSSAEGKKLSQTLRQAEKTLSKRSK
# [10] = target: T4, Tyrosyl-tRNA synthetase, putative (Trypanosoma cruzi (strain CL Brener)); test: Trypanosoma cruzi tyrosyl tRNA synthetase (TcYRS) SOP; format: functional; settings: 30 µM
# [11] = target: Chromo domain-containing protein 1 (Saccharomyces cerevisiae (strain ATCC 204508 / S288c) (Baker's yeast)) (UniProt P32657); test: ScCHD-1 Enzyme Inhibition Assay; format: functional; settings: 30 µM; note: in the data most compounds retested in dose-response had high values
# Sequence of Chromo domain-containing protein 1 (Saccharomyces cerevisiae (strain ATCC 204508 / S288c) (Baker's yeast)) (P32657 whole entry, the tested form may be a part): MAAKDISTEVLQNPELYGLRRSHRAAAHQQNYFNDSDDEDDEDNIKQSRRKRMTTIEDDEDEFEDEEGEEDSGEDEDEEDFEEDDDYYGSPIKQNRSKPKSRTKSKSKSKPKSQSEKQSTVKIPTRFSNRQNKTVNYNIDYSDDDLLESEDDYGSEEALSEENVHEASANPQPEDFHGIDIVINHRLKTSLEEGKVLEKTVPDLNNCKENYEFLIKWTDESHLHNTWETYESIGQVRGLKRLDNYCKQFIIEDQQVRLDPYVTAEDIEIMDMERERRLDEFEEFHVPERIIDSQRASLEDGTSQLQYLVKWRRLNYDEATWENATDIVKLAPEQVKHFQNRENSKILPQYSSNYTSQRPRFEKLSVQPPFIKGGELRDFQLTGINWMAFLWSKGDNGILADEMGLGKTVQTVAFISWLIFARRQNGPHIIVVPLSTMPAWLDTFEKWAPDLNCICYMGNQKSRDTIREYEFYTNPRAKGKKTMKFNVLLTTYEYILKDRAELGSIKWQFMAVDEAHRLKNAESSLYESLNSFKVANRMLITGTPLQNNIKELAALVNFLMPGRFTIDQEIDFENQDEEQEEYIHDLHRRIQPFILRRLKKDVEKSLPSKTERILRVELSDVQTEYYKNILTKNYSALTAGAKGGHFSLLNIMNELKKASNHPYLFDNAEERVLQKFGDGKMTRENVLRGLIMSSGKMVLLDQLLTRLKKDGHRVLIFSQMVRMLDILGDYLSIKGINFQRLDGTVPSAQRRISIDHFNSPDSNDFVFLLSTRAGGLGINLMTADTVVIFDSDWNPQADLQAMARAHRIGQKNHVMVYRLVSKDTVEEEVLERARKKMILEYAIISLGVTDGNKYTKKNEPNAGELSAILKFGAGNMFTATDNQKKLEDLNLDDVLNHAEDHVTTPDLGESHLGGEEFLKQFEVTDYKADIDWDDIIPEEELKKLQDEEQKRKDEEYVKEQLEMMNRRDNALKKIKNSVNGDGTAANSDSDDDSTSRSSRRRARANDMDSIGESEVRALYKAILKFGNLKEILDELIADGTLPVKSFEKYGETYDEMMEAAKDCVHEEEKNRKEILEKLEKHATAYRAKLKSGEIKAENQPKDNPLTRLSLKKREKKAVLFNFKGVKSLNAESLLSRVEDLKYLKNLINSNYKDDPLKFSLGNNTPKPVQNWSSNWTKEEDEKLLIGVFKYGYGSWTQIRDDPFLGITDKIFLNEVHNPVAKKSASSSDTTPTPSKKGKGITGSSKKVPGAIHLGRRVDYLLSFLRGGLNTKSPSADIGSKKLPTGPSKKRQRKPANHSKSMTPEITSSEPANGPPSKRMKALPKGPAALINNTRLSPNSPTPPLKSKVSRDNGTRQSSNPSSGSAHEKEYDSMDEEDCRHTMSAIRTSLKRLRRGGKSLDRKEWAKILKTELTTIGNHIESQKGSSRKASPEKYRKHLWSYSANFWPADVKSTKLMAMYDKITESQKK
Compound,Percent Effect [1] [%],Percent Effect [2] [%],Percent Effect [3] [%],Percent Effect [4] [%],Percent Effect [5] [%],Percent Effect [6] [%],Percent Effect [7] [%],Percent Effect [8] [%],Percent Effect [9] [%],Percent Effect [10] [%],Percent Effect [11] [%]
COc1ccc(CC(=O)N(C)Cc2nnc3ccccn23)cc1,-4.71,26,2.72,-2.77,3.62,-6.53,17.1,12.6,8.57,25.9,77.9
O=C(NCCCOCC1CCCO1)c1cccnc1N1CCCC1 (stereo unspecified),-2.67,5.41,4.06,-10.2,-2.93,0.833,14.3,-4.98,9.9,-3.66,6.21
CC(C)c1nnc2n1CCN(CC(=O)Nc1nncs1)C2,-0.203,13,1.97,-3.59,5.19,5.68,8,-15.7,2.86,14.1,-14.6
CC(C)c1nc2n(n1)CC(NCc1nnc(-c3ccco3)o1)CC2 (stereo unspecified),-2.41,0,-14.3,-0.788,5.94,0.802,-3.06,-2.24,3.45,6.17,-0.171
O=C(CCC1CCCO1)NCc1ccnc(-n2cccn2)c1 (stereo unspecified),-7.06,13.2,2.95,-9.63,-7.38,-1.44,5.33,10.6,0.493,11.1,-5.06
NC(=O)C1CN(C(=O)Nc2ccccc2SC(F)(F)F)CCO1 (stereo unspecified),-2.59,10.8,-2.48,12.1,7.15,-1.29,4.31,9.57,5.94,18.3,-7.87
N#Cc1cc(NC(=O)c2ccccc2)ccc1N1CCC(O)CC1,-0.198,10.8,-7.93,6.67,2.51,9.05,10,-5.21,1.59,9.76,-2.82
Cc1cc(CN(C)C(=O)c2cc3c([nH]c2=O)CCCC3=O)no1,-5.46,5.41,-1.63,-1.13,-7.52,5.73,-5.57,18,0.99,6.1,-0.0983
N#Cc1ccc(CNCC(C(=O)N2CCOCC2)c2ccccc2)cc1 (stereo unspecified),-2.65,10.4,-4.88,7.63,2.06,-75.9,4.16,-2.22,4.3,13.6,-3.12
CCOCCCNC(=O)c1cn(CC)nc1C,-3.21,20,-2.97,-1.34,0.982,1.58,15.3,16.9,6.35,17.9,-9.37
CCc1nc2n(n1)CC(NCc1ncc(-c3ccccc3)o1)CC2 (stereo unspecified),-1.59,-2.63,0.215,5.65,1.21,1.8,4.65,-5.2,3.45,-23.5,-5.56
